{"source": "PubChem BioAssay (NCATS)", "note": "Results filed as inconclusive are left out. The source made the active and inactive calls. Calls follow the shape of the dose curve; as a rule, active = well fitted activation curve with a large enough effect; inconclusive = small, poorly fitted or top-dose-only effect; inactive = no such curve, though single readings can be large or run the other way."}
{"target": "Rap guanine nucleotide exchange factor 3 (Homo sapiens) (UniProt O95398)", "sequence (O95398 whole entry, looked up)": "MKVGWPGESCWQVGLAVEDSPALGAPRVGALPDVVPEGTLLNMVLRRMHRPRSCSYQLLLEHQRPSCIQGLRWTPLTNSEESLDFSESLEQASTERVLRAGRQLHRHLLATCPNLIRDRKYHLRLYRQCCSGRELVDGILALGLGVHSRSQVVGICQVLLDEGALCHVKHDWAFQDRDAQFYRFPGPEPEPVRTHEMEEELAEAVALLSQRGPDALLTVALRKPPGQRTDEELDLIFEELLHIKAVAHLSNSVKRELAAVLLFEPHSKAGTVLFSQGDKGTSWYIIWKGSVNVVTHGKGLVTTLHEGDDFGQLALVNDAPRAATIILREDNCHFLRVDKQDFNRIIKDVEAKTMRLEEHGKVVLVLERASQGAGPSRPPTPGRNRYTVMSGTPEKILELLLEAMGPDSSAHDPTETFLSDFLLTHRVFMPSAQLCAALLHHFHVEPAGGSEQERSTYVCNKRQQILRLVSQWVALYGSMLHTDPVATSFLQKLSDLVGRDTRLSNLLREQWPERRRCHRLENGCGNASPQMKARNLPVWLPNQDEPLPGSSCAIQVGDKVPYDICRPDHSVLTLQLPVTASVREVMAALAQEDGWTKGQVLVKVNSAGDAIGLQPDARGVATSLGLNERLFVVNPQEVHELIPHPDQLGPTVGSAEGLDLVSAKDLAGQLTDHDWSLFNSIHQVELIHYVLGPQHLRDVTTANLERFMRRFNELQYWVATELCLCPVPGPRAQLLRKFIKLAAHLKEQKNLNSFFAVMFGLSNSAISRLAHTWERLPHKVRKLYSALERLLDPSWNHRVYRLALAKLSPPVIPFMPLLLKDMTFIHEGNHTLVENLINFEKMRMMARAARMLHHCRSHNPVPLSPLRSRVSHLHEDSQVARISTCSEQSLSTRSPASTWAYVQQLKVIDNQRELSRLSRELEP", "test": "Confirmatory qHTS for agonist of cAMP-regulated guanine nucleotide exchange factor 3 (EPAC1) (AID 1645881);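 also: EPAC1 catalysed release of BODIPY-GDP from Rap1B seen as fluorescence loss; nearly all actives have a fitted effect of over 75% in size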", "settings": "EPAC1 Rap1B BODIPY-GDP exchange fluorescence, 100% = cAMP control response; series mostly up to 154 µM"}
{"smiles": "CC(C)(C)CC(C)(C)c1ccc(O)cc1", "outcome": "inactive"}
{"smiles": "Oc1cc(Cl)ccc1Oc1ccc(Cl)cc1Cl", "outcome": "inactive"}
{"smiles": "Clc1ccc(COC(Cn2ccnc2)c2ccc(Cl)cc2Cl)cc1", "note": "(centres undefined)", "outcome": "inactive"}
{"smiles": "C[C@H]1O[C@@H](O[C@H]2[C@@H](O)C[C@H](O[C@H]3[C@@H](O)C[C@H](O[C@H]4CC[C@@]5(C)[C@H](CC[C@@H]6[C@@H]5CC[C@]5(C)[C@@H](C7=CC(=O)OC7)CC[C@]65O)C4)O[C@@H]3C)O[C@@H]2C)C[C@H](O)[C@@H]1O", "outcome": "inactive"}
{"smiles": "O=c1oc2ccccc2c(O)c1C(CC(O)c1ccc(-c2ccc(Br)cc2)cc1)c1ccccc1", "note": "(centres undefined)", "outcome": "inactive"}
{"target": "Rap guanine nucleotide exchange factor 4 (Homo sapiens) (UniProt Q8WZA2)", "sequence (Q8WZA2 whole entry, looked up)": "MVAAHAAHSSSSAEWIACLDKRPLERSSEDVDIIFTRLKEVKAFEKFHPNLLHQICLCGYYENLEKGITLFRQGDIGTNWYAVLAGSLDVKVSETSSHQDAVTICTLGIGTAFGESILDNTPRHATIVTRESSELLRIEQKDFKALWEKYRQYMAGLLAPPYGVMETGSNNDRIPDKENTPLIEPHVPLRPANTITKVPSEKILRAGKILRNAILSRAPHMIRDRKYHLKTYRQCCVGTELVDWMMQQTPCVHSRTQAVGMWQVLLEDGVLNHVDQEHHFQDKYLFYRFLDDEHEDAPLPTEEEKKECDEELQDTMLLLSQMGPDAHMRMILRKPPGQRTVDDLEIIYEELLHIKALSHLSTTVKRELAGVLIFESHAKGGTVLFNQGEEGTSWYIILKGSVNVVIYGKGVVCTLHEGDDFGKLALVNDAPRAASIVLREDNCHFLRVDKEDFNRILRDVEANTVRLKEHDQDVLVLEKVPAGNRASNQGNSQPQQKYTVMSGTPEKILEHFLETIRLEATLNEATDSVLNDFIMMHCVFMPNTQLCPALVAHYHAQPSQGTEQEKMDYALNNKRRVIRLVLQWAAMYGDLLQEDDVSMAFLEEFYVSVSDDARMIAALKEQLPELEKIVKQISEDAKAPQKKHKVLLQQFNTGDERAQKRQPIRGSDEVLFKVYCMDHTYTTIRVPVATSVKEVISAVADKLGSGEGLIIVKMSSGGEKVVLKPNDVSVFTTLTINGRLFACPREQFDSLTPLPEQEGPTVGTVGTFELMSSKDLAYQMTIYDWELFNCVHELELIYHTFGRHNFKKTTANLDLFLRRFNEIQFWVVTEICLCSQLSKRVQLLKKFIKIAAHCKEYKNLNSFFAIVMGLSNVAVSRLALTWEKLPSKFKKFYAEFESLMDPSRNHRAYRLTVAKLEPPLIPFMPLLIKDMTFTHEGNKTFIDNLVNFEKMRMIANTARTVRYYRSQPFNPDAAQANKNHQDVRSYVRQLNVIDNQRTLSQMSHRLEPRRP", "test": "Confirmatory qHTS for agonist of cAMP-regulated guanine nucleotide exchange factor 4 (EPAC2) (AID 1645884);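 also: nucleotide exchange releases bodipy-GDP from Rap1 and this lowers its fluorescence; nearly all actives have a fitted effect of over 65% in size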", "settings": "EPAC2 GEF activity, Rap1B-BODIPY-GDP fluorescence, percent relative to cAMP agonist control; series mostly up to 154 µM"}
{"smiles": "CC(C)(C)CC(C)(C)c1ccc(O)cc1", "outcome": "inactive"}
{"smiles": "Clc1ccc(COC(Cn2ccnc2)c2ccc(Cl)cc2Cl)cc1", "note": "(centres undefined)", "outcome": "inactive"}
{"smiles": "C[C@H]1O[C@@H](O[C@H]2[C@@H](O)C[C@H](O[C@H]3[C@@H](O)C[C@H](O[C@H]4CC[C@@]5(C)[C@H](CC[C@@H]6[C@@H]5CC[C@]5(C)[C@@H](C7=CC(=O)OC7)CC[C@]65O)C4)O[C@@H]3C)O[C@@H]2C)C[C@H](O)[C@@H]1O", "outcome": "inactive"}
{"smiles": "O=c1oc2ccccc2c(O)c1C(CC(O)c1ccc(-c2ccc(Br)cc2)cc1)c1ccccc1", "note": "(centres undefined)", "outcome": "inactive"}
